KB-3-1 tox: KB-3-1 parental cell cytotoxicity. hit rate 1.4% among 400,000. KB-3-1 viability, CellTiter-Glo ATP luminescence, 72 h. Potency, µM (highest dose often 46.1 µM), hits mostly cytotoxic; note: % is set by controls: 0 for no effect and ±100 for the full control effect; nearly all actives have a fitted effect of over 60% in size
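Luminescent ATP read-out (CellTiter-Glo) measures survival of drug-naive KB-3-1 cells after 72 h compound exposure at 37 °C. Titration series was screened from lowest to highest concentration, with DMSO vehicle plates as background controls.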
HT1080 IDH1KD tx: HT-1080 IDH1 knockdown cell toxicity (counter line). HT-1080 IDH1 knockdown viability, ATP luminescence, 48 h. Potency, µM (highest dose often 46.1 µM), for the others: at the top dose activity, negative = toxicity, actives largely listed as cytotoxic. hit rate 2% among 360,000. AID 686971;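 note: 0% = DMSO wells and -100% = cell-free medium wells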
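After a 2 h attachment period, IDH1KD HT-1080 cells took pin-transferred compound for 48 h at 37 °C; ATP-based luminescence after 10 min room-temperature reagent incubation reported viability.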
SW480 rereplic: DNA re-replication induction in SW480 cells; SW480 DNA re-replication, Hoechst DNA content imaging, 48 h; Potency, µM (top dose mostly 46.1 µM), inactives show top-dose re-replication activation, hits mostly activators; hit rate 1.8% among 340,000; AID 624297; note: % of control where 0% means no effect; nearly all actives have a fitted effect of over 55% in size
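Readout is total intensity of Hoechst-stained nuclei, excited at 405 nm and collected at 500-530 nm. Compound treatment lasted 48 hr at 37 C in 5% CO2 before staining.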
KB-V1 cytotox: KB-V1 MDR subline cytotoxicity; KB-V1 MDR cells viability, CellTiter-Glo, 72 h; hit rate 3.4% among 400,000; Potency, µM (highest dose often 46.1 µM), hits mostly cytotoxic; note: % is set by controls: 0 for no effect and ±100 for the full control effect; nearly all actives have a fitted effect of over 60% in size
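Cytotoxicity toward P-gp-expressing KB-V1 cells was determined as loss of CellTiter-Glo luminescence after 72 h at 37 degrees C. Compounds were tested in quantitative HTS format across a concentration range, with curves fitted to normalized data.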
MCF10A rereplic: induces DNA re-replication in MCF 10a normal breast cells. MCF 10A DNA re-replication, Hoechst nuclear intensity, 48 h. Potency, µM (series often up to 46.1 µM), for the others: at the highest dose activity, positive = re-replication, hits mostly activators. hit rate 2.9% among 350,000. AID 624296; note: % of control where 0% means no effect; nearly all actives have a fitted effect of over 50% in size
HT1080NT lethal: kills 2HG-producing HT-1080-NT fibrosarcoma cells; HT-1080-NT fibrosarcoma viability, CellTiter-Glo ATP luminescence, 48 h; hit rate 1.6% among 360,000; Potency, µM (top dose mostly 46.1 µM), for the others: at the highest dose activity, negative = less viability, hits mostly cytotoxic;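 note: NT is the 2HG producing partner of a matched IDH1 knockdown line; 0% = DMSO-treated cells and -100% = media-only wells without cells; nearly all actives have a fitted effect of over 55% in size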
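Fibrosarcoma NT cells, 750 per well in 5% FBS RPMI, were exposed to compound for 48 hours. Viability: CellTiter-Glo luminescence.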
* marks the source's active call; other numbers are inactive results; i = inactive; ? = inconclusive; · = not tested or not shown; [ ] = remark or other dose. The list is not random: actives were taken first. Their share in the collection is about 7.9%. Calls come from the whole dose curve; as a rule, active = well fitted curve in the direction sought with a large enough effect; inconclusive = small, poorly fitted or top-dose-only effect, or another doubt; inactive = no such curve, though single readings can be large; an effect the other way counts as inactive or inconclusive. Potency is the fitted concentration of half-maximal effect.

SMILES | KB-3-1 tox | HT1080 IDH1KD tx | SW480 rereplic | KB-V1 cytotox | MCF10A rereplic | HT1080NT lethal
Cc1[nH]c2ccccc2c1C(O)CN1CCN(c2cccc(C(F)(F)F)c2)CC1 (centres undefined) | 14.6µM* | ? | -1.7%[9.22 µM] | ? | ? | ?
Cc1ccc(C)c(C(=O)COc2ccccc2[N+](=O)[O-])c1 | i | ? | ? | i | ? | -0.9%
CN(C)c1ccc(-c2nc(-c3ccco3)no2)cc1[N+](=O)[O-] | i | · | · | i | · | ·
CCn1c(=S)[nH]c2cc(S(=O)(=O)N3CCCCC3)ccc21 | i | -18.9% | -7.8% | 13µM* | -9.3% | ?
Nc1cc2nsnc2cc1Br | i | ? | 18.4µM* | i | ? | -18.2%
CC1=C(C(=O)Nc2cccnc2)C(c2ccc(Cl)cc2)n2nc(SCc3ccccc3)nc2N1 (centres undefined) | i | · | · | ? | · | ·
c1ccc(COn2nnc3ccccc32)c(COn2nnc3ccccc32)c1 | i | -2.5% | -6.8% | 16.4µM* | ? | -4.6%
COc1ccc(N2C(=O)C(C)(C)C2c2c(O)ccc3ccccc23)cc1 (centres undefined) | i | -29.2% | ? | i | ? | -9.5%
O=C(Nc1ccc2oc(-c3cccnc3)nc2c1)c1ccc(Br)cc1 | i | · | · | ? | · | ·
COCC(C)n1c(C)cc(C(=O)CSc2nc3ccccc3c(=O)[nH]2)c1C (centres undefined) | 20.6µM* | ? | -1.8% | 2.59µM* | ? | ?
O=C(COc1ccc(F)cc1)NC1CC(=O)N(c2ccc3c(c2)OCCO3)C1 (centres undefined) | i | · | · | ? | · | ·
COc1ccc(NS(=O)(=O)c2cc(NC(=O)c3sccc3C)ccc2N2CCOCC2)cc1 | 7.31µM* | -5.3% | ? | i | ? | ?
Oc1ccc(C[C@@H]2CNCCN2CCc2cc(C(F)(F)F)cc(C(F)(F)F)c2)cc1 | i | -22.1% | 14.0% | i | ? | ?
CCOc1cccc2cc(-c3nnc(NCc4ccco4)s3)c(=O)oc12 | i | -18.6% | ? | i | 20.6µM* | -5.3%
COc1ccc2[nH]c(CCc3nc4c(OC)c(OC)ccc4[nH]3)nc2c1OC | i | · | · | i | · | ·
CCC(=O)N1c2ccccc2CC1C(=O)NCc1ccc(CC)cc1 (centres undefined) | i | · | · | i | · | ·
COc1cc(Cl)ccc1OC1(C)CCN(Cc2ccc(-c3ccccn3)cc2)C1 (centres undefined) | i | ? | · | i | · | 16.4µM*
COc1ccc2[nH]c(C)c(CCNC(=S)Nc3cccc(C)c3)c2c1 | i | 12.1% | ? | i | -4.1% | 3.5%
O=C(Nc1ccc(F)cc1)[C@H](CSCc1ccccc1)N1Cc2ccccc2C1=O | i | · | · | i | · | ·
COc1ccc(C(=O)CSc2ccc(-c3ccccc3)nn2)cc1 | i | -2.5% | -3.4% | i | 1.0% | 1.4%
CCOc1cccc(C(=O)Nc2cccc(-c3nnc(-c4ccc(C)cc4)o3)c2)c1 | 13µM* | -1.6% | 0.7% | ? | 3.66µM* | -7.6%
O=C(Cc1ccccc1)Nc1cccc(-c2nnc(-c3ccco3)o2)c1 | i | -2.7% | -0.1% | i | ? | -2.4%
CCOc1ccc(CCNC(=O)Cn2c(=O)oc3ccccc32)cc1OCC | i | -6.8% | -3.4% | 18.4µM* | -4.2% | 22.3%
COc1ccccc1CNC(=O)C1(C)CCN1C(=O)Cc1ccc(-c2ccccc2)cc1 (centres undefined) | ? | ? | · | i | · | ?
NCCOc1ccc(C23CC4CC(CC(C4)C2)C3)cc1 | ? | ? | -11.7% | ? | 4.11µM* | 1.3%
SMILES | KB-3-1 tox | HT1080 IDH1KD tx | SW480 rereplic | KB-V1 cytotox | MCF10A rereplic | HT1080NT lethal
Cc1cc(N/N=C/c2ccc(Cl)cc2Cl)nc(NCc2ccccc2)n1 | i | ? | ? | 8.2µM* | ? | -10.6%
CCN(CC)c1ccc(NC(=O)COc2ccccc2C)cc1S(=O)(=O)Nc1ccccc1OC | i | 16.1% | 3.2% | ? | -2.6% | 17.6%
COc1ccc(C(=O)Nc2nc3ccccc3[nH]2)cc1OC | i | ? | -3.3% | i | -18.2% | 3.5%
CCN1CCN(CC(=O)Nc2ccc(Cl)c(S(=O)(=O)N(C)C)c2)CC1 | i | 6.0% | -22.0% | i | -0.4% | ?
O=C(NC(c1ccco1)c1cc(Cl)c2cccnc2c1O)c1ccsc1 (centres undefined) | ? | · | · | i | · | ·
Cc1c(/C=N/NC(=O)CNc2ccccc2)c2ccccn2c1C(=O)c1ccccc1 | ? | -27.7% | -13.6% | 3.66µM* | ? | -15.3%
O=C(c1ccc(F)cc1F)N1CCN(S(=O)(=O)c2ccc3c(c2)OCCO3)CC1 | ? | 5.2% | 4.0% | 16.4µM* | 4.8% | 0.2%
Cc1ccc(C(=O)CSc2nnc(COc3ccc(C#N)cc3)n2-c2ccccc2)cc1 | i | -28.8% | -0.5% | i | 8.7% | -23.5%
COc1ccc(C(CC(=O)Nc2ccc(C)c(C)c2)N2Cc3ccccc3C2=O)cc1OC (centres undefined) | i | · | · | ? | · | ·
COc1ccccc1CC(=O)NO | · | 16.5% | · | · | · | 5.7%
CCc1cc(CNC(=O)c2cccc(OC3CCN(S(C)(=O)=O)CC3)c2)on1 | ? | -13.5% | 0.4% | ? | 13.1% | 16.4µM*
Cc1cccc(Cl)c1OCCCCn1ccnc1 | i | ? | 4.6% | 20.6µM* | 9.7% | ?
Cc1cc(C)cc(-n2c(SCC(=O)N3CCC(C)CC3)nc3c([nH]c4ccccc43)c2=O)c1 | i | · | · | i | · | ·
Cc1cc(NC(=O)CSc2nc(C(C)C)nc3ccccc23)no1 | ? | 16.4µM* | ? | ? | 25.9µM* | ?
Cc1cccc(C)c1NC(=O)C(c1ccncc1)n1c(=O)c(-c2cc3ccccc3[nH]2)nc2ccccc21 (centres undefined) | ? | 18.4µM* | · | ? | · | 20.6µM*
O=C(Nc1cccc(F)c1)c1ccc2c(c1)N(Cc1ccccc1)C(=O)c1ccccc1S2(=O)=O | i | · | · | i | · | ·
CCc1ccc(OCC(=O)NC(NC(=S)Nc2ccccc2)C(Cl)(Cl)Cl)cc1 (centres undefined) | ? | 16.4µM* | 9.1% | i | ? | 16.4µM*
CCN(CC)CCCNC(=O)CN1C(=O)COc2ccc(S(=O)(=O)N3CCC(C)CC3)cc21 | i | · | · | i | · | ·
CC[C@]12c3[nH]c4cc(-c5ccco5)ccc4c3CCN1C(=O)[C@@H](CC(=O)NCc1cccc(C(F)(F)F)c1)C[C@@H]2C(=O)N1CCN(C(=O)C2CC2)CC1 | ? | ? | -2.7%[9.22 µM] | i | 2.5% | -25.6%
O=C(Nc1ccc2snnc2c1)Nc1cccc2ccccc12 | 20.6µM* | ? | -3.7% | ? | ? | ?

Screening results deposited in PubChem by National Center for Advancing Translational Sciences (NCATS).
